The nature of assay [1]: NCI Yeast Anticancer Drug Screen. Data for the rad50 strain (AID 155).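 Further: 0% = growth of vehicle-only cultures of the same strain.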 To be noted: S. cerevisiae rad50 strain growth inhibition, stronger effect = higher value. Put shortly: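 Genetically altered yeast (DNA repair pathway); compound treatment; growth inhibition vs vehicle ctrl.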
Assay [2] in a line: NCI Yeast Anticancer Drug Screen. Data for the mec2-1 strain (AID 157). Conditions: S. cerevisiae mec2-1 strain, stronger effect = higher value. Put shortly: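 Each compound was tested on mec2-1 yeast, a strain altered in DNA damage repair or cell cycle control. Growth inhibition is reported relative to vehicle.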
The nature of assay [3]: NCI Yeast Anticancer Drug Screen. Data for the sgs1 mgt1 strain (AID 161).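 Further: 0% = growth of cultures given vehicle only.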 Conditions: S. cerevisiae sgs1 mgt1 strain, stronger effect = higher value. Summed up:
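Mutant yeast exposed to compound; growth scored against vehicle-only wells.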

The nature of assay [4]: NCI Yeast Anticancer Drug Screen. Data for the cln2 rad14 strain (AID 165).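 Further: 0% = growth equal to vehicle treated cultures.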 Conditions: S. cerevisiae cln2 rad14 strain, stronger effect = higher value. Put shortly: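 Test compounds were added to cln2 rad14 yeast cultures; inhibition of growth was then determined by comparison with vehicle treatment.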
A short description of assay [5]: NCI Yeast Anticancer Drug Screen. Data for the bub3 strain (AID 167). Conditions: S. cerevisiae bub3 mutant strain, stronger effect = higher value. Summed up: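 Yeast carrying a defined mutation is treated with each compound, and growth is compared with that of vehicle-exposed cells to give inhibition.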
Assay [6] is described as follows: NCI Yeast Anticancer Drug Screen. Data for the mlh1 rad18 strain (AID 175). To be noted: S. cerevisiae mlh1 rad18 strain growth inhibition, stronger effect = higher value. Put shortly:
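Inhibition values reflect reduced growth of mutant yeast versus vehicle-treated controls following compound exposure; the mutations affect DNA damage repair.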

Where [7] appears, read: at 5.0 µM (retest, dose inferred, filed as 0.5).
The mark [8] stands for this setting: at 50.0 µM (retest, dose inferred, filed as 5.0).

SMILES strings stand for the structures. This is part of a sample that, as a whole, favours compounds with a hit. Of some 79,000 tested, about 15% had one in any assay. Unmarked numbers belong to inactive results. The source made the active and inactive calls. No stated cut-off is given here; in the data, active means growth inhibition above about 70%; inactive means the rest.

`CCCCC(=S)N1CCN(c2ccccc2)CC1`: the growth inhibition in assay [1] (setting [7]) is -3%; in assay [1] (setting [8]), -8%; in assay [1] (at 50.0 µM), 90.3% (active); in assay [2] (setting [7]) it was 10%; in assay [2] (setting [8]), 12%; in assay [2] (at 50.0 µM), 62.2%. The growth inhibition in assay [3] (setting [7]) was 5%; in assay [3] (setting [8]), 9%; in assay [3] (at 50.0 µM) it was 92.1% (active); in assay [4] (setting [7]) it was -1%; in assay [4] (setting [8]), -14%; in assay [4] (at 50.0 µM), 14.9%. For the same molecule, the growth inhibition is 2% in assay [5] (setting [7]); 20% in assay [5] (setting [8]); 81.7% (active) in assay [5] (at 50.0 µM); -2% in assay [6] (setting [7]); -9% in assay [6] (setting [8]); 87.8% (active) in assay [6] (at 50.0 µM).
On to `CC(=O)N(C)c1ccc2c(c1)Cc1ccccc1-2`, for which the growth inhibition is 2% in assay [1] (setting [7]); 34% in assay [1] (setting [8]); 42.6% in assay [1] (at 50.0 µM); 1% in assay [2] (setting [7]); 21% in assay [2] (setting [8]); 27.4% in assay [2] (at 50.0 µM). In addition, the growth inhibition is 1% in assay [3] (setting [7]); 36% in assay [3] (setting [8]); 42.7% in assay [3] (at 50.0 µM); -2% in assay [4] (setting [7]); 16% in assay [4] (setting [8]); 14.8% in assay [4] (at 50.0 µM). Also, the growth inhibition in assay [5] (setting [7]) is 16%; in assay [5] (setting [8]), 86% (active); in assay [5] (at 50.0 µM), 58.3%; in assay [6] (setting [7]) it was -2%; in assay [6] (setting [8]), 30%; in assay [6] (at 50.0 µM), 23.1%.
Turning to `Clc1ccc(OCC2CO2)c(Cl)c1` (configuration not stated), the growth inhibition in assay [1] (setting [7]) was 43%; in assay [1] (setting [8]), 93% (active); in assay [1] (at 50.0 µM), 96.6% (active); in assay [2] (setting [7]), -17%; in assay [2] (setting [8]), 40%; in assay [2] (at 50.0 µM), 91.5% (active). For the same molecule, the growth inhibition in assay [3] (setting [7]) is 40%; in assay [3] (setting [8]), 82% (active); in assay [3] (at 50.0 µM), 92.2% (active); in assay [4] (setting [7]) it was 5%; in assay [4] (setting [8]) it was 40%; in assay [4] (at 50.0 µM) it was 86.5% (active). Further, the growth inhibition in assay [5] (setting [7]) was 6%; in assay [5] (setting [8]), -7%; in assay [5] (at 50.0 µM) it was 14.9%; in assay [6] (setting [7]) it was 16%; in assay [6] (setting [8]), 84% (active); in assay [6] (at 50.0 µM), 96.8% (active).
For the molecule `CC12CCC3c4cc(O)ccc4CCC3C1CCC2O` (configuration not stated), the growth inhibition in assay [1] (setting [7]) was 4%; in assay [1] (setting [8]) it was 54%; in assay [1] (at 50.0 µM), 50.2%; in assay [2] (setting [7]), -4%; in assay [2] (setting [8]), 51%; in assay [2] (at 50.0 µM) it was 26.5%. Also, the growth inhibition in assay [3] (setting [7]) was 1%; in assay [3] (setting [8]), 81% (active); in assay [3] (at 50.0 µM), 58.2%; in assay [4] (setting [7]), -6%; in assay [4] (setting [8]) it was 41%; in assay [4] (at 50.0 µM) it was 24.8%. Moreover, the growth inhibition in assay [5] (setting [7]) was -1%; in assay [5] (setting [8]), 54%; in assay [5] (at 50.0 µM) it was 55.4%; in assay [6] (setting [7]), 4%; in assay [6] (setting [8]), 67%; in assay [6] (at 50.0 µM), 37%.

For the origin of these results see PubChem BioAssay (NCI).
